Bioassay records: PubChem BioAssay, National Center for Advancing Translational Sciences (NCATS)
aSyn yeast inh = rescues yeast growth from alpha-synuclein toxicity; Yeast expressing alpha-synuclein, growth rescue, BacTiter-Glo, 24 h; actives 0.14% (n = 370,000); Potency, µM (highest dose often 46.1 µM), inactives show at the top dose growth rescue (activation), most hits filed as activators; note: potency is the fitted concentration of half-maximal effect; % of control where 0% means no effect; nearly all actives have a fitted effect of over 65% in size
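Galactose-induced alpha-syn yeast (OD600=0.02, raffinose-pregrown) + pinned cpd, 24 hr, 30 deg C; growth by BacTiter-Glo luminescence. Growth restoration scores as activation.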
Apoferritin bind = candidate novel general anesthetic via apoferritin binding. P02791. Potency, µM (series often up to 77.5 µM), for the others: at the highest dose activity change, negative = displacement, most hits filed as inhibitors. apoferritin/1-aminoanthracene competitive binding, fluorescence. AID 485281. actives 0.074% (n = 350,000); note: potency is the fitted concentration of half-maximal effect; % is set by controls: 0 for no effect and ±100 for the full control effect; nearly all actives have a fitted effect of over 20% in size
Target sequence (P02791 2-175 limits assumed): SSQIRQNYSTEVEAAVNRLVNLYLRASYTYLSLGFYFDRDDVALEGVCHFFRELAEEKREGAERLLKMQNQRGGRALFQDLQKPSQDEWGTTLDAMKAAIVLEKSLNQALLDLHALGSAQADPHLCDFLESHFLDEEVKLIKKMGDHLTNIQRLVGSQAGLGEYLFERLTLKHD
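Probe: 1-aminoanthracene (50% saturated, PBS). Protein: horse-spleen apoferritin, 10 uM. Incubation: 10 min, room temperature. Detection: 380 nm excitation, 535 nm emission. Analysis: normalized response, four-parameter Hill.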
Mito fusion act = mitochondrial division inhibition or fusion activation; Potency, µM (series often up to 46.1 µM), inactives show top-dose growth rescue (activation), actives largely listed as activators; actives 0.23% (n = 320,000); AID 485298; S. cerevisiae fusion-defective mutant growth rescue, CellTiterGlo 48 h; note: potency is the fitted concentration of half-maximal effect; % of control where 0% means no effect; nearly all actives have a fitted effect of over 45% in size
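Compounds are tested for their ability to restore growth of mitochondrial fusion-defective yeast strains at non-permissive 37C in YPEG medium over 48 hours. Viability is quantified by luciferase luminescence.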
CCT chaperon mod = changes cytosolic chaperonin activity | purified chaperonin ATPase assay, HTRF ADP detection, 30 min | activity change, % (concentration not given with the values), hits read low | actives 0.3% (n = 360,000) | AID 651819; in the data active = activity change below about -30%; note: % is set by controls: 0 for no effect and ±100 for the full control effect
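ATPase activity: ADP formed was measured by HTRF Transcreener (665/615 nm ratio) after 30 min at 37 deg C with 10 uM ATP. Compounds screened at one 76 uM concentration against 40 or 20 nM TRiC in Tris pH 7.4/KCl/MgCl2/DTT buffer.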
TDP-43 yeast inh = inhibitors of TDP-43 toxicity in yeast | TDP-43 expressing yeast growth rescue, BacTiter-Glo, 24 h | Potency, µM (top dose mostly 46.1 µM), without a hit: at the top dose growth rescue (activation), usual class: activators | actives 1.8% (n = 410,000); note: potency is the fitted concentration of half-maximal effect; % of control where 0% means no effect; nearly all actives have a fitted effect of over 50% in size
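Galactose-induced TDP-43 yeast, OD600=0.02, compound pinned; 24 hr, 30 deg C; BacTiter-Glo luminescence for growth. Inhibitors of TDP-43 toxicity read as activators.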
pAkt inh = inhibitors of Akt phosphorylation | Neuro2A IGF-stimulated pAkt S473 HTRF, 20 min; hits give low values | activity change, % for hits at 50 µM | actives 0.32% (n = 360,000) | AID 651550; in the data active = activity change below about -80%; inconclusive = mostly about -51% to -80%; note: % is set by controls: 0 for no effect and ±100 for the full control effect
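Neuro2A cells (4,500/well, DMEM with 0.5% FBS) were treated with compound at a single 50 µM final concentration, stimulated with 6 nM IGF for 20 min at 37 °C, and lysed. Phospho-Akt Ser473 was read by HTRF as 665/615 ratio ×10^4.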
An asterisk follows results filed as active; [ ] = dose if it differs, or a comment. Only some compounds are listed: those with a hit (about 2.5% of all), similar ones and a draw of the others. Unless noted, calls come from the whole dose curve; as a rule, active = well fitted curve in the direction sought with a large enough effect; inconclusive = small, poorly fitted or top-dose-only effect, or another doubt; inactive = no such curve, though single readings can be large; an effect the other way counts as inactive or inconclusive.

What do the screens show for `C1=CN2CC=Cc3cc(/C=C/c4ccnc5ccccc45)cc(c32)C1`?
aSyn yeast inh: -20.9%

What do the screens show for `O=S(=O)(NCc1ccccc1Cl)c1ccc(-c2cnc(C3CC3)o2)cc1`?
Apoferritin bind: 48.1%; TDP-43 yeast inh: 22.4µM*

Results for O=C1C(=Cc2ccccn2)CCc2ccccc21 ?
aSyn yeast inh: 0.7%; CCT chaperon mod: 0.9; TDP-43 yeast inh: 17.8µM*; pAkt inh: inactive

Results for N/C(=N\OC(=O)CSc1ccccc1)c1cccc([N+](=O)[O-])c1 ?
aSyn yeast inh: -0.8%; Apoferritin bind: inconclusive; Mito fusion act: 4.9%; CCT chaperon mod: -0.5; TDP-43 yeast inh: 20µM*; pAkt inh: inactive

What do the screens show for `CC(C)c1ccc(Nc2nc(Nc3ccc(Cl)cc3)nc(N3CCOCC3)n2)cc1`?
aSyn yeast inh: 4.8%

What do the screens show for `O=C(CCSc1ccccc1Cl)Nc1cccc([N+](=O)[O-])c1`?
aSyn yeast inh: 1.6%; Apoferritin bind: -23.9%; Mito fusion act: 15.0%; CCT chaperon mod: -2.2; TDP-43 yeast inh: 17.8µM*; pAkt inh: inactive

Results for COC(=O)c1nc(N2CCN(S(=O)(=O)c3ccc(C)cc3)CC2)c2ccccc2n1 ?
aSyn yeast inh: 2.4%

What do the screens show for `COc1ccc(Nc2c3c(nc4ccccc24)CCCC3)cc1OC`?
aSyn yeast inh: -1.9%; Apoferritin bind: -16.9%; Mito fusion act: 1.3%; CCT chaperon mod: -0.5; TDP-43 yeast inh: -4.4%; pAkt inh: inactive

Results for COc1ccc(-c2csc3ncnc(N4CCN(c5cccc(OC)c5)CC4)c23)cc1 ?
aSyn yeast inh: -2.1%; Apoferritin bind: -1.6%; Mito fusion act: -2.0%; CCT chaperon mod: -2.9; TDP-43 yeast inh: 11.2µM*; pAkt inh: inactive

Results for COc1ccc(-c2nc3ccccc3c(=O)o2)cc1OC ?
aSyn yeast inh: -2.3%; Apoferritin bind: -6.4%; Mito fusion act: 0.1%; CCT chaperon mod: -0.1; TDP-43 yeast inh: 20.0%; pAkt inh: -118.7%*

Results for Cc1cccc(-n2ccnc2SCC(=O)Nc2cccc3ccccc23)c1 ?
aSyn yeast inh: 11.1%; Apoferritin bind: -6.4%; TDP-43 yeast inh: 22.4µM*

Results for Cc1cc(C(=O)Nc2ccc(Nc3ccccc3)cc2)ccc1[N+](=O)[O-] ?
aSyn yeast inh: 13.2%; Apoferritin bind: inconclusive; Mito fusion act: 1.3%; CCT chaperon mod: 2.1; TDP-43 yeast inh: 12.6µM*; pAkt inh: inactive

Results for O=C(N/N=C/c1cc([N+](=O)[O-])ccc1O)Nc1ccccc1 ?
aSyn yeast inh: 1.4%; Apoferritin bind: -16.8%; Mito fusion act: -5.8%; CCT chaperon mod: -2.6; TDP-43 yeast inh: 14.7%[9.22 µM]; pAkt inh: inactive

How did O=C(NCCc1nc2ccccc2n1CCCOc1ccccc1)C1CCCCC1 do in these assays?
aSyn yeast inh: -0.7%

How did CCOc1cc(C(=O)OCc2cc(=O)n3nc(C4CC4)sc3n2)cc(OCC)c1OCC do in these assays?
Apoferritin bind: -5.5%; TDP-43 yeast inh: 23.1%

How did COc1ccccc1C(=O)NCc1ccncc1 do in these assays?
aSyn yeast inh: 1.0%; Apoferritin bind: -8.2%; Mito fusion act: -1.0%; CCT chaperon mod: -2.7; TDP-43 yeast inh: -0.7%; pAkt inh: inactive

Results for CCOC(=O)/C(=N/Nc1ccc(OC)cc1)N1CCCc2ccccc21 ?
aSyn yeast inh: 0.4%; Apoferritin bind: -11.5%; Mito fusion act: 2.2%; CCT chaperon mod: 1.4; TDP-43 yeast inh: 12.6µM*; pAkt inh: inactive

What do the screens show for `NS(=O)(=O)Nc1c(Br)cc(Br)c2cccnc12`?
aSyn yeast inh: -1.3%

How did Cc1ccc(NC(=O)CSc2nc3ccccc3nc2Cc2ccccc2)c(C)c1 do in these assays?
aSyn yeast inh: 0.2%; Apoferritin bind: 2.4%; TDP-43 yeast inh: 12.9%

What do the screens show for `Nc1nc(SCC(=O)Nc2cc(-c3ccccc3)nn2-c2ccccc2)n[nH]1`?
aSyn yeast inh: 4.8%; Apoferritin bind: -8.9%; Mito fusion act: -1.2%; CCT chaperon mod: -96.7*; TDP-43 yeast inh: -30.4%; pAkt inh: inactive

How did CC(C)c1ccc(NC(=O)Cn2cc(S(=O)(=O)Cc3cccc(Cl)c3)c3ccccc32)cc1 do in these assays?
Apoferritin bind: -3.1%; TDP-43 yeast inh: inconclusive

Results for COc1ccc(OCc2nnc3n2N=C(c2ccc(OC)cc2)CS3)cc1 ?
aSyn yeast inh: 1.9%; Apoferritin bind: 8.91µM*; Mito fusion act: 6.5%; CCT chaperon mod: -1.3; TDP-43 yeast inh: inconclusive; pAkt inh: inactive

Results for Cc1ccccc1NC(=S)NC(=O)/C=C/c1ccco1 ?
aSyn yeast inh: -10.6%; Apoferritin bind: -18.6%; Mito fusion act: -20.1%; CCT chaperon mod: 1.9; TDP-43 yeast inh: 10µM*; pAkt inh: inactive

Results for CCOC(=O)c1cc(S(=O)(=O)N2CCN(c3ccc(C)cc3C)CC2)[nH]n1 ?
Apoferritin bind: -0.5%; TDP-43 yeast inh: 14.1µM*

What do the screens show for `O=C(Nc1cccc(NC(=O)c2cccc(F)c2)n1)c1cccc(F)c1`?
aSyn yeast inh: -2.5%; Apoferritin bind: -4.9%; Mito fusion act: 29.0%; CCT chaperon mod: -0.6; TDP-43 yeast inh: 10µM*; pAkt inh: inactive

Results for Cn1nnnc1SCCNCc1ccc(OCc2ccc(Cl)cc2)cc1 ?
aSyn yeast inh: -4.2%; Apoferritin bind: 28.2µM*; TDP-43 yeast inh: -42.8%
